target: AMP-activated protein kinase, AMPK (Homo sapiens) (UniProt P54646+O43741+P54619+Q9UGJ0+Q9Y478+Q13131+Q9UGI9); test: AMP-dependent Kinase enzyme assay. An in vitro enzyme assay that detects ADP turnover that is directly proportional to AMPK activity. This uses naive AMPK that is activated during the assay with MK-8722; assay type: functional; set-up: scale not given: direction of the effect not stated beside the values; conditions: 30 µM

Row | Structure (SMILES) | Percent Effect
1 | COc1ccccc1CCN(C)Cc1nc(N)nc(N(C)C)n1 | -4.89%
2 | Cc1cc(C(=O)NCC(=O)N2CCOCC2)nn1C(C)(C)C | 8.45%
3 | CS(=O)(=O)N1C[C@H]2CC[C@@H]1CN(Cc1ccncc1)C2 | 11.6%
4 | O=C1CC2(CCN(Cc3ccc(Cl)s3)C2)C(=O)N1 (stereo not given) | 12.7%
5 | CC(C)(C)c1cc(=O)[nH]c(C2(N)CCCCC2)n1 | 2.04%
6 | CCc1nnc(NC(=O)CCN2CC=C(c3cnn(C)c3)CC2)s1 | 7.71%
7 | Cc1nc(N)nc(C)c1CC(=O)N1CCCN(CC2CC2)C(C(C)C)C1 (stereo not given) | -4.33%
8 | CCc1cccc2c(CC(=O)N(C)CCN(C)C)c(C)[nH]c12 | 9.67%
9 | Cc1cccc(CC(=O)N2CCCC(N(C)CCCN(C)C)C2)c1 (stereo not given) | 6.04%
10 | COc1ccc(NC(=O)CCN2CC=C(c3cnn(C)c3)CC2)c(C)c1 | 6.63%
11 | Cc1cc(Cl)ccc1C(=O)C1CCCN(Cc2cnc(N(C)C)s2)C1 (stereo not given) | 3.99%
12 | Cc1nc(CC(=O)N2CCCC[C@H](N(C)C)C2)cs1 | -2.31%
13 | NC1(c2nc(C(F)(F)F)cc(=O)[nH]2)CCCCC1 | -5.09%
14 | COc1ccc(F)cc1C(=O)C1CCCN(Cc2cnc(C)s2)C1 (stereo not given) | 1.8%
15 | O=C(NC1CC1)[C@H]1CN(Cc2ccccc2)C[C@@H]1C(=O)c1ccccc1 | 12.8%
16 | CCc1cccnc1NCc1cnc(N2CCOCC2)nc1 | 22.9%
17 | Cn1ncc2c(NC3CN4CCC3CC4)nc(-c3ccncc3)nc21 (stereo not given) | 5.93%
18 | CC(=O)Nc1cccc(-c2ccccc2CCN)c1 | 4.86%
19 | CCOCCC(=O)N1C[C@H]2CC[C@@H]1CN(Cc1ccncc1)C2 | 3.36%
20 | Cc1ccc2c(CC(=O)N(C)CCN(C)C)c(C)[nH]c2c1C | -8.21%
